HCV inhibitor: blocks hepatitis C virus; Huh7.5.1 HCVcc-Cre infection, luciferase reporter, 44 h; Potency, µM (doses to about 41.8 µM), actives largely listed as inhibitors; 3.4% of 340,000 active
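Cells seeded at 1,000/well and cultured 4 h, then compounds added followed by HCVcc-Cre virus (~0.5 moi). After 44 h further culture, luciferase substrate was added, plates held 15 min at room temperature, and luminescence read for 15 sec.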
Pf growth 48h: inhibits P. falciparum growth in the first generation, 48 h; Potency, µM (highest dose often 28.7 µM), hits mostly inhibitors; 5.9% of 310,000 active; P. falciparum luciferase growth in erythrocytes, 48 h; AID 504832
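In quantitative HTS format, infected erythrocytes bearing luciferase-reporter parasites were treated for a single generation at 37 C. Luminescence after adding detection reagent served as the growth measure.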
HCMV antiviral: human cytomegalovirus inhibition; HFF cells, HCMV-luciferase reporter, 72 h; hits give low values; activity change, negative = inhibition, % at 57.5 µM; 4.5% of 410,000 active; AID 1259415; in the data active = activity change below about -60%; inconclusive = no clear call, values can overlap the other calls; inactive = above about -39%
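Compounds were evaluated in HFFs infected with an HCMV luciferase reporter virus (MOI 1 PFU/cell). Luciferase in lysates collected 72 h post infection served as the replication measure.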
Pf growth 96h: P. falciparum growth inhibition at 96 hours; P. falciparum luciferase reporter growth, 96 h; Potency, µM (highest dose often 28.7 µM), actives largely listed as inhibitors; 6.9% of 320,000 active
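Erythrocytes infected with luciferase-expressing P. falciparum were dispensed at 2% hematocrit and 0.05% parasitemia (final), then incubated with compounds 96 hours at 37 C in 5% CO2. Luminescence after detection reagent addition reported growth.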
Hits are given with their value; - = inactive; ? = inconclusive; . = no result shown; [ ] = remark or other dose. Rows were chosen to be rich in hits. Some 13% of all compounds tested hit in one or more screens of this group. Unless noted, calls follow the shape of the dose curve; as a rule, active = well fitted inhibition curve with a large enough effect; inconclusive = small, poorly fitted or top-dose-only effect, or another doubt; inactive = no such curve, though single readings can be large or run the other way.

SMILES	HCV inhibitor	Pf growth 48h	HCMV antiviral	Pf growth 96h
COc1ccccc1NC(=O)CSC1=Nc2ccccc2C2=NC(CC(=O)NCc3ccco3)C(=O)N12 (centres undefined)	.	.	-	.
Cc1ccc(O)c(/C=N/NC(=O)Cc2ccc(Cl)cc2)c1	?	?	-99	-
Cc1cc(C)n(C(=O)c2cc(F)c(F)cc2C)n1	-	-	-	-
COc1ccc(-n2cc(-c3ccccc3)[nH]c2=S)c(OC)c1	?	?	-65	?
O=C(C1CCCN(c2ncnc3c2nc2n3CCCCC2)C1)N1CCN(c2ccc(Cl)cc2)CC1 (centres undefined)	?	12µM	-83	-
CC(C)Oc1ccc(CN=C(N)N=C(N)N)cc1Cl	?	12µM	-75	?
Cn1c(CCC(=O)Nc2ccc(F)cc2)nc2cc(S(=O)(=O)N3CCOCC3)ccc21	-	-	-	?
CCc1ccccc1N1CC(c2nc3ccccc3n2Cc2cccc(C)c2)CC1=O (centres undefined)	.	.	-	.
COc1ccc2c(c1)c1c(c(=O)n(-c3ccccc3C)c(=O)n1C)n2C	.	.	-	.
CC(C)CCNC(=O)CCn1c(=O)c2cccn2c2cccnc21	.	.	-60	.
C=C(C)Cn1c(=O)c2c(nc3n2CCN3c2cccc(Cl)c2C)n(C)c1=O	?	9.3µM	-	?
CCCCCCSc1ccc(-c2nc3ccc(Cl)cn3c2NCCCC)cc1OC	-	.	-	.
O=C(NCCc1ccc(C(F)(F)F)cc1)C1CCC(=O)N(CCCN2CCCC2=O)C1 (centres undefined)	-	-	-	15µM
COc1ccc(-n2c(Cc3cccn3C)nnc2SCC(=O)Nc2ccccc2)cc1	-	11.7µM	-	?
COC(=O)CN1C(=O)COc2ccc(S(=O)(=O)N3CCCCCC3)cc21	-	-	-	?
N=c1n(CCN2CCCCC2)c2ccccc2n1CC(=O)c1ccc(Cl)c(Cl)c1	?	1.5µM	-	2.6µM
C=CCN1CC(c2nc3ccccc3n2CCOc2ccccc2)CC1=O (centres undefined)	-	12µM	-	-
CC(=O)Nc1ccc(NC(=O)C2Cc3ccccc3N2C(=O)c2ccccc2)cc1 (centres undefined)	.	.	-	.
Cc1ccc(-c2nc(-c3cc4c([nH]c3=O)CC(C)(C)CC4=O)sc2C)cc1	.	.	-	.
O=C(/C=C/c1ccc(Br)cc1)NC(=O)c1ccccc1O	-	-	-101.7	?
Cc1ccc2c(=O)cc(C(=O)Nc3sc4c(c3C(=O)NCc3ccccc3)CCCC4)oc2c1C	.	.	-	.
CC(C)NC(=O)C1(C)CN(S(C)(=O)=O)CC(=O)N1C1CCCCCC1 (centres undefined)	.	.	-	.
O=C(CN1CCOCC1)N/N=C/c1cc2ccccc2nc1Cl	-	-	-	1.5µM
O=C(NCc1n[nH]c(=S)n1-c1ccc(Cl)c(Cl)c1)c1ccco1	-	?	-	15µM
O=C(CN1C(=O)c2ccccc2S1(=O)=O)c1cccc(Br)c1	-	-	-	-
SMILES	HCV inhibitor	Pf growth 48h	HCMV antiviral	Pf growth 96h
CNS(=O)(=O)c1cccc(C(=O)OCC(=O)N(CCC#N)c2ccccc2)c1	-	-	-	-
Cc1ccc(C(=O)NCc2cccc(C(F)(F)F)c2)cc1S(=O)(=O)N1CCCCC1	?	?	-66	?
COc1cc(-c2noc(-c3ccc(N4CCN(C)CC4)c([N+](=O)[O-])c3)n2)cc(OC)c1OC	.	.	-	.
O=C(Nc1ccccc1)N1CCC(C(=O)N(Cc2ccco2)Cc2cccs2)CC1	-	?	-	1.65µM
COc1cc2c3c(c1OC)C1(C=CC(=O)C=C1)CC3N(C(=O)CCC(=O)O)CC2 (centres undefined)	-	2.1µM	-	-
COC(=O)c1c(C)[nH]c(C(=O)OCC(=O)c2ccc(C)s2)c1C	11µM	.	-	.
CCOc1ccc(S(=O)(=O)NCc2ccccn2)c(C)c1C	-	?	-	10µM
CC(CNC(=O)C1CCN(C(=O)c2cc3sccc3n2C)CC1)c1ccccc1 (centres undefined)	.	.	-	.
COCCNC(=O)[C@@H]1[C@@H](CO)[C@@H]2Cn3c(cccc3=O)[C@H]1N2Cc1cccc(Cl)c1	.	.	-	.
COc1cccc(-c2ncc3ccccc3c2COC(=O)c2ccc(C(F)(F)F)cc2)c1	-	?	-	2.9µM
Cc1ccc(NC(=O)C(NC2CCCc3ccccc32)c2ccccc2)c([N+](=O)[O-])c1 (centres undefined)	?	13µM	-	?
CCOc1ccc(CCNC(=O)CN2CCN(Cc3ccc(F)cc3)C2=O)cc1OCC	?	.	-	-
O=C(CC[C@H]1O[C@@H](n2cnc3c(NC(=O)c4ccccc4)ncnc32)[C@H](O)[C@@H]1O)NCc1cccc2ccccc12	.	.	-64	.
CC(=O)C1=C(O)CC(c2ccccc2)CC1=NCCc1c(C)[nH]c2ccc(C)cc12 (centres undefined)	-	?	-	?
O=C(O)c1ccccc1Nc1ccc2nonc2c1[N+](=O)[O-]	-	-	?	-
CCC1CN(C(=O)N2CCC(C(=O)N3CCN(c4ccccc4F)CC3)CC2)c2ccccc2O1 (centres undefined)	.	.	-	.
O=C(CC1C(=O)NCCN1Cc1ccc(-c2ccccc2)cc1)NC1CCC1 (centres undefined)	-	?	-	-
Cc1ccc(S(=O)(=O)NCCc2cn3ccsc3n2)cc1	.	.	-	.
O=C(O)CSc1nnc(-c2ccc(Cl)cc2)n1-c1ccccc1	.	-	-	9.3µM
CC(CN1CCCCC1)OC(=O)c1cccc(F)c1 (centres undefined)	?	-	-	-
O=C(C[n+]1ccccc1)c1ccc(Cl)cc1	-	-	.	-
CCCCOc1ccc(N2CC(C(=O)NCCc3ccc(OC)c(OC)c3)CC2=O)cc1 (centres undefined)	?	-	-	11.7µM
CC(C)(C)C(=O)Nc1ccc2nc(SCC(=O)N3CCCC3)sc2c1	.	.	-	.
C/C(=N\OCc1nc2ccccc2c(=O)n1/N=C/c1cc(C)cc([N+](=O)[O-])c1O)c1ccccc1	-	6.6µM	-	?
